NPC1 prom act: activates the NPC1 promoter | Huh7 NPC1 promoter luciferase reporter, 24 h | Potency, µM (top dose mostly 9.22 µM), for the others: at the top dose activation, hits mostly activators | actives 2.4% (n = 320,000); further: % of control where 0% means no effect; nearly all actives have a fitted effect of over 60% in size
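NPC1 promoter–luciferase Huh7 cells; 24 h compound; luminescence.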
SMN2 splice up: increases expression of the SMN2 splice variant; HEK293 SMN2-luciferase splicing reporter, luminescence, 30-36 h; Potency, µM (series often up to 46.1 µM), inactives show at the highest dose activity change, positive = activation, hits mostly activators; actives 2.8% (n = 210,000); AID 1458; further: % of control where 0% means no effect; nearly all actives have a fitted effect of over 55% in size
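HEK293 cells carry an SMN2 minigene-luciferase reporter in which exon 7 inclusion puts luciferase in frame. Cells were seeded at 2000 cells/well, attached for 10-12 hours, then exposed to compounds for 30-36 hours at 37C before ONE-Glo luminescence.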
ELG1 repair inh: inhibitors of ELG1-dependent DNA repair in HEK293T cells. actives 2.3% (n = 330,000). HEK293T ELG1-luciferase reporter, luminescence, 16 h; DNA damage induced by 5-fluorouridine. Potency, µM (series often up to 46.1 µM), for inactives: at the highest dose activity change, negative = inhibition, hits mostly inhibitors; further: on the % scale 0 is the no-effect control and ±100 the full control effect; nearly all actives have a fitted effect of over 55% in size
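In this reporter screen, reduction of luminescence relative to DMSO vehicle indicated activity. Compounds and 5-fluorouridine were added together to 2,000 cells per well, incubated for 16 hr at 37 °C, then developed with ONE-Glo.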
Rab9 promoter act: activators of Rab9 promoter; Huh7 Rab9 promoter-luciferase reporter, luminescence, 24 h; Potency, µM (doses to about 9.22 µM), for the others: at the highest dose activation, negative = inhibition, most hits filed as activators; actives 2.8% (n = 320,000); further: % of control where 0% means no effect; nearly all actives have a fitted effect of over 60% in size
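Cells were plated at 1500 per well in reduced-serum medium with 10% FBS and left 2 h. Compound in DMSO was then added for 24 h at 37 °C. Reporter signal was read by luminescence after 10 min with luciferase detection reagent.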
ELG1 genotoxic: induces genotoxicity in HEK293T cells with luciferase-tagged ELG1 | AID 504466 | Potency, µM (titrated, usually from 46 µM), for the others: at the top dose activity change, positive = activation, hits mostly activators | actives 1.3% (n = 330,000) | HEK293T ELG1-luciferase reporter, luminescence, 16 h; further: % of control where 0% means no effect; nearly all actives have a fitted effect of over 60% in size
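DMSO vehicle served as control against compound-treated ELG1-luciferase HEK293T cells; exposure lasted 16 hr at 37 °C and 5% CO2, followed by ONE-Glo luminescence detection after 30 min.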
FLuc modulator: inhibits or activates purified firefly luciferase, miR-21 counter-screen. P08659. purified FLuc, Km substrates, luminescence inhibition. Potency, µM (top dose mostly 57.5 µM), without a hit: at the highest dose activity change, negative = inhibition, usual class: inhibitors. actives 6.9% (n = 360,000). AID 588342;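 further: plate controls were vehicle for no effect and reference inhibitor for full effect; nearly all actives have a fitted effect of over 55% in size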
Target sequence (P08659 whole entry, looked up): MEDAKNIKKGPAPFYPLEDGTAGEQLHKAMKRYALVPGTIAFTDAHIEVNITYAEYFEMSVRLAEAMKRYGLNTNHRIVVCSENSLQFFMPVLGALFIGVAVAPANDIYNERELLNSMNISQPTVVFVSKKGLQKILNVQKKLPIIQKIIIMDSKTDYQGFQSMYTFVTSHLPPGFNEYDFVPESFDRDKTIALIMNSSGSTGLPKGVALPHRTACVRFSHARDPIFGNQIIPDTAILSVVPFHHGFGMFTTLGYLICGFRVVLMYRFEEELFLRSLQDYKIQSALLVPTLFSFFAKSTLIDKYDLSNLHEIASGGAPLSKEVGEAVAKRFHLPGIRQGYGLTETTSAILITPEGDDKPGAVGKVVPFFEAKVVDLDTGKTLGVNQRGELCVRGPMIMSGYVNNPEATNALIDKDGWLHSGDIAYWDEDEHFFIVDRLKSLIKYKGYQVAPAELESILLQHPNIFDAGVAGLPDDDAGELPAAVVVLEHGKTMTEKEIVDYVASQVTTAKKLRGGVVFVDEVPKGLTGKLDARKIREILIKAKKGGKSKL
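Purified P. pyralis luciferase, 10 nM final, with Km-level 10 uM D-luciferin and 10 uM ATP in 50 mM Tris acetate pH 7.5, 10 mM Mg acetate, 0.01% Tween-20, 0.05% BSA; 6-point qHTS titration about 60 µM downward; luminescence read.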
* marks the source's active call; other numbers are inactive results; ? = inconclusive; / = no result shown; [ ] = remark or other dose. Hits are enriched below; roughly 9.2% of the tested compounds scored in any of these assays. The call rests on the fitted dose curve; in most records, active means well fitted curve in the direction sought with a large enough effect; inconclusive means small, poorly fitted or top-dose-only effect, or another doubt; inactive means no such curve, though single readings can be large; an effect the other way counts as inactive or inconclusive. Potency means the concentration at half of the fitted maximal effect.

SMILES	NPC1 prom act	SMN2 splice up	ELG1 repair inh	Rab9 promoter act	ELG1 genotoxic	FLuc modulator
O=C(NCCC1CCCCN1S(=O)(=O)c1cccs1)C(=O)NCc1ccccc1 (stereo unspecified)	-6%	/	?	-3%	-3%	0%
COc1cc(NC(=S)Nc2ccc(N(C)C(C)=O)cc2)cc(OC)c1	0%	0%	9%	0%	-1%	0%
CC(=O)c1ccc(NC(=O)CCNC(=O)c2ccccc2Cl)cc1	2%	/	10%	0%	7%	-2%
CC(/C=N/NC(=O)Cc1cc(=O)[nH][nH]1)=C\c1ccccc1	-3%	-13%	6%	-11%	2%	15µM*
CC(C)(C)C(=O)c1sc(Nc2ccccc2)nc1N	2µM*	11µM*	?	2µM*	1.3µM*	5.4µM*
COC(=O)c1ccc(N=NNc2cccc(Br)c2)cc1	1.3µM*	5µM*	?	1.3µM*	?	7.6µM*
COc1cc2nc(NC(=O)c3ccc(F)cc3Cl)sc(=O)c2cc1OC	-12%	/	18%	-6%	4%	-3%
O=C(/C=C/c1ccccc1)c1ccc2c(c1)OCCCCO2	1µM*	?	?	1.1µM*	?	0.38µM*
Cc1cc(Cl)c(S(=O)(=O)N2CCCCCC2)cc1OCC(=O)NC1CCCCC1	-26%	-86%	9.2µM*	-34%	-21%	4%
COc1ccc(C(c2c(C)[nH]n(C(N)=S)c2=O)C(C#N)C#N)cc1 (stereo unspecified)	-4%	-39%	?	0%	?	-3%
CCN(CCS(=O)(=O)c1ccc(Cl)cc1)C(=O)Nc1ccccc1	-3%	/	-14%	-4%	1%	1%
O=C(c1ccco1)N1CCN(C(=O)c2cc(-c3ccccn3)nc3ccc(Cl)cc23)CC1	-3%	-1%	10µM*	-9%	-12%	19µM*
Cc1ccc(/C=N/NC(=O)c2cccc(NC(=O)c3ccccc3C)c2)o1	3%	/	1%	-1%	0%	?
CC(C)N(C(=O)Cn1cc(SCC(N)=O)c2ccccc21)C(C)C	-4%	-4%	2%	-4%	-2%	0%
CC(C)[C@H](NS(=O)(=O)c1ccccc1)C(=O)OCC(=O)NC(=O)NC1CCCCC1	/	/	16µM*	/	-4%	/
CCC(=O)Nc1cc(C(=O)OCC(=O)c2ccc(Cl)cc2Cl)ccc1C	-4%	17%	2%	-1%	-2%	2.1µM*
CC(=O)Nc1ccc2c(c1)OCCOCCOc1cc(NC(C)=O)ccc1OCCO2	0%	/	-4%	8%	-6%	5%
CC(=O)c1cccc(NC(=S)NC(=O)c2ccc(C)cc2)c1	3.2µM*	11µM*	?	1.4µM*	?	11µM*
Cc1nc(NCCOc2ccccc2)sc1C(=O)Nc1ccccc1	2.8µM*	/	?	?	28%	?
C=CCNc1nc(-c2ccc(Cl)cc2)cs1	2.8µM*	25µM*	?	2µM*	18%	1.3µM*
CCOc1ccc2nc(N(Cc3cccnc3)C(=O)c3ccc4c(c3)OCCO4)sc2c1	/	/	/	/	/	13µM*
Cc1ccc(-n2cc(CN3CCN(Cc4nccn4C)CC3)c(-c3ccc(F)cc3)n2)cc1	-4%	/	?	-5%	-5%	?
O=C(c1cnc(N2CCCCC2)c2ccccc12)N1CCN(c2ccccc2F)CC1	/	/	/	/	/	-12%
O=C(N/N=C/c1cccc2ccccc12)c1n[nH]c2c1CCCC2	-22%	10%	11%	-3%	18%	-16%
COc1ccccc1N1CCN(C(=O)c2ccc3[nH]c4c(c3c2)CC(C)CC4)CC1 (stereo unspecified)	-3%	6%	?	1%	-8%	19µM*
SMILES	NPC1 prom act	SMN2 splice up	ELG1 repair inh	Rab9 promoter act	ELG1 genotoxic	FLuc modulator
COc1ccc(CN2CCC(N3CC(C)OC(C)C3)CC2)c(OC)c1OC (stereo unspecified)	-1%	/	-10%	2%	-3%	0%
CCCNS(=O)(=O)c1ccc(CCC(=O)Nc2cc(Cl)ccc2Oc2ccccc2)cc1	-2%	-62%	23µM*	-4%	-9%	3%
Cn1c(=O)c2c(nc(Oc3cccc(O)c3)n2C)n(C)c1=O	0%	/	-18%	0%	-3%	1%
Cc1nn(C2CCS(=O)(=O)C2)c(Cl)c1/C=C/C(=O)OCC(=O)c1c[nH]c2ccccc12 (stereo unspecified)	-1%	-68%	?	-9%	-6%	3%
Brc1ccc(C2=Nc3cccc4cccc(c34)N2)o1	20%	1%	?	21%	3%	12µM*
COc1ccc(S(=O)Cc2ccc(C(=O)N3CCN(C(=O)c4ccco4)CC3)o2)cc1 (stereo unspecified)	0%	/	-1%	-4%	0%	-1%
CNc1sc(C(=O)c2ccc(F)cc2)c(N)c1-c1nc2ccccc2s1	17%	-13%	?	-5%	?	?
O=C(Nc1ccc(F)cc1F)c1noc2c1CCC2	?	?	?	?	13%	15µM*
O=C(Nc1nnc(-c2cccs2)o1)c1ccc(S(=O)(=O)N2CCOCC2)cc1	-14%	-44%	21µM*	-7%	-17%	-12%
CC(NC(=O)C(=O)N/N=C/c1ccccc1)c1ccccc1 (stereo unspecified)	0%	-1%	-4%	-1%	9%	3%
Cc1ccnc(NC(=O)c2cccc(S(=O)(=O)N3CCOCC3)c2)c1	0%	/	?	13%	?	17µM*
O=c1c(Cl)c(N2CCOCC2)cnn1-c1nc2ccccc2[nH]1	2.5µM*	11µM*	?	1.6µM*	?	11µM*
Cn1c(=O)c2c(nc(Sc3ncccn3)n2Cc2ccc(Cl)cc2)n(C)c1=O	0%	-7%	16µM*	2%	-4%	0%
C/C(=N\NC(=O)c1ccc([N+](=O)[O-])cc1Cl)c1ccccc1	?	/	?	3.5µM*	?	?
COC(=O)/C(=C1/Oc2ccc(C(C)(C)C)cc2S1)C(F)(F)F	?	-16%	?	?	?	4.8µM*
O=C(Nc1ccc(CN2CCOCC2)cc1)c1ccc(F)cc1	?	/	?	?	?	21µM*
CCOc1ccc(OCC)c(NC(=O)C2CCCN(C(=O)c3ccc(Cl)cc3)C2)c1 (stereo unspecified)	-3%	/	-24%	0%	-4%	5%
N#Cc1ccccc1NC(=O)Cn1cnc2onc(-c3cccc(F)c3)c2c1=O	/	/	/	/	/	-1%
O=[N+]([O-])c1cc(/C=N/Nc2nc(N3CCCCC3)nc(N3CCCCC3)n2)ccc1O	-2%	?	11%	1%	2%	15µM*
COc1ccc(N(C(=O)CNC(=O)c2ccco2)C(C(=O)NC2CCCCC2)c2cccnc2)cc1 (stereo unspecified)	1%	/	12%	-1%	2%	2%
Cc1ccc(NC(=S)N2CCCCC2)cc1C	-2%	/	?	26%	14%	24µM*
CCCN(CC1CCCO1)C(=O)CCc1nnc(CCc2ccc(OC)cc2)o1 (stereo unspecified)	1%	/	?	5%	2%	-8%
